PubChem BioAssay (Tox21)
Inconclusive results are not listed. Where a call stands in place of a potency, no number is given. The source made the active and inactive calls. Calls follow the shape of the full dose curve.

target: Progesterone receptor (Homo sapiens) (UniProt P06401); assay: qHTS assay to identify small molecule agonists of the progesterone receptor (PR) signaling pathway (AID 1346784); settings: PR-UAS-bla HEK293T, beta-lactamase FRET ratio, 16 h; series mostly up to 92.4 µM; also: nearly all actives have a fitted effect of over 30% in size
Source text: U.S. Tox21 Program National Center for Advancing Translational Sciences [NCATS] NIH Chemical Genomics Center [NCGC] U.S. Environmental Protection Agency [EPA] National Institutes of Environmental Health Sciences [NIEHS] National Toxicology Program [NTP] U.S. Food and Drug Administration [FDA] […] Endocrine disrupting chemicals (EDCs) and their interactions with steroid hormone receptors like PR causes disruption of normal endocrine function. To identify the compounds that activate PR signaling, a PR-UAS-bla GripTite cell line i.e. PR-UAS-bla HEK 293T (Invitrogen, Carlsbad, CA, USA) containing a beta-lactamase reporter gene under the control of an Upstream Activator Sequence (UAS) was used to screen Tox21 10K compound library.
Tox21 Assay Protocol Summary: PR-UAS-bla HEK 293T cells were dispensed at 3,000 cells/5 uL of assay medium containing 2% charcoal stripped FBS per well into black wall/clear-bottom 1536-well plates using a Multidrop Combi (ThermoFisher Scientific, Waltham, MA) dispenser. After the assay plates were incubated at a 37C and 5% CO2 for 6hr, 23 nL of compounds dissolved in DMSO, positive controls or DMSO only was transferred to the assay plate by a Pintool station (Kalypsys, San Diego, CA). The plates were incubated at 37C and 5% CO2 for 16hr. Then 1 uL of LiveBLAzer B/G FRET substrate was added using a BioRAPTR FRD (Flying Reagent Dispenser, Aurora Discovery, San Diego, CA). After the plates were incubated at room temperature for 2 hours, fluorescence intensity was measured by an Envision plate reader (PerkinElmer, Shelton, CT).

Progesterone receptor (Homo sapiens), sequence (P06401 whole entry, looked up): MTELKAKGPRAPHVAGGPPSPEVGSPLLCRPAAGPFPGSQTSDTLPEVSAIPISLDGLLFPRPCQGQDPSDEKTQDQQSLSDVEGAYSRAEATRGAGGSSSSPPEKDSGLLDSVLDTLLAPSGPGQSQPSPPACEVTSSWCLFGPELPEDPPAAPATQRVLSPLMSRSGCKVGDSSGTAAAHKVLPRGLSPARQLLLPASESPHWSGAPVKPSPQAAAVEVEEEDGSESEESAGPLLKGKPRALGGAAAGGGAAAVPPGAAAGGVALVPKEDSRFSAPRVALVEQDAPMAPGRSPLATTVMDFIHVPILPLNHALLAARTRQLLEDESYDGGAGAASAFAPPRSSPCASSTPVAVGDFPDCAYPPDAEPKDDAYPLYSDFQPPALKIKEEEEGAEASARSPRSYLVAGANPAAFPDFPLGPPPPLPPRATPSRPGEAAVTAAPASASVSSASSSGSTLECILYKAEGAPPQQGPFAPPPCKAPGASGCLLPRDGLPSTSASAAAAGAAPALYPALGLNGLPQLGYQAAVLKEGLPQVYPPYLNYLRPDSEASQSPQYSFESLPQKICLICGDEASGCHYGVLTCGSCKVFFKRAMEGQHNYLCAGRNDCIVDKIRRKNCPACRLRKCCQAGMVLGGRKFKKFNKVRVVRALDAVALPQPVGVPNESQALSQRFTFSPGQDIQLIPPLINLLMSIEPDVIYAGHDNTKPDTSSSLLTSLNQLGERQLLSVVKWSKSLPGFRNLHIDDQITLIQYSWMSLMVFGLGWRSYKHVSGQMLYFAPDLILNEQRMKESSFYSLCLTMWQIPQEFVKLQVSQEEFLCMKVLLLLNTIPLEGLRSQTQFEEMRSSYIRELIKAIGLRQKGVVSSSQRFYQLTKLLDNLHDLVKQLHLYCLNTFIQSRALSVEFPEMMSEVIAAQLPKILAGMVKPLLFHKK

Structure (SMILES)	Potency
CC(C)(C#N)N=NC(C)(C)C#N	inactive
CCCCCCCC[N+](C)(CCCCCCCC)CCCCCCCC	inactive
O=NN(c1ccccc1)c1ccccc1	inactive
CCCCSP(=O)(SCCCC)SCCCC	inactive
O=P(OCCCl)(OCCCl)OCCCl	inactive
ClC(Cl)(Cl)Br	inactive
CN(C)c1ccccc1	inactive
CCCCOC(=O)COC(=O)c1ccccc1C(=O)OCCCC	inactive
N#Cc1cccnc1	inactive
CCC/C=N/O	inactive
Cc1ccc(N=CN(C)C=Nc2ccc(C)cc2C)c(C)c1	inactive
CCOC(=O)c1ccccc1N	inactive
c1ccc(C2CO2)cc1 (stereo not given)	inactive
[CH3][Sn]([Cl])([Cl])[Cl]	inactive
Clc1cccc(Cl)c1	inactive
CNC(=O)CSP(=S)(OC)OC	inactive
ClCC(Cl)CCl	inactive
O=C1C(Cl)=C(Cl)C(=O)c2ccccc21	inactive
C=CC(=O)OCC(CC)(COC(=O)C=C)COC(=O)C=C	inactive
COP(=O)(NC(C)=O)SC (stereo not given)	inactive

Structure (SMILES)	Potency
O=C1Nc2ccc(Cl)cc2C(c2ccccc2)=NC1O (stereo not given)	inactive
CCOP(=S)(OCC)SCn1c(=O)oc2cc(Cl)ccc21	inactive
Nc1ncn[nH]1	inactive
NN=C(N)N	inactive
O=NN1CCOCC1	inactive
CCOP(=O)(OCC)OCC	inactive
CC(C)=CC1C(C(=O)OCc2cccc(Oc3ccccc3)c2)C1(C)C (stereo not given)	inactive
CCOP(=O)(O)OCC (tested in a mixture with another compound)	inactive
CCCCCCCCCc1ccc(O)cc1	inactive
OCCOCCO	inactive
CNC(=S)S	inactive
CC(C)(O)C#N	inactive
CC(C)=CC1C(C(=O)OCN2C(=O)C3=C(CCCC3)C2=O)C1(C)C (stereo not given)	inactive
O=S(=O)(O)C(F)(F)C(F)(F)C(F)(F)C(F)(F)C(F)(F)C(F)(F)C(F)(F)C(F)(F)F	inactive
CN(C)c1nc(=O)n(C2CCCCC2)c(=O)n1C	inactive
C[N+](C)(C)CC(=O)O	inactive
S=c1[nH]c2ccccc2[nH]1	inactive
CCOS(=O)(=O)OCC	inactive
CCNCC	inactive
CCCCOCC1CO1 (stereo not given)	inactive
